Compound activity (PubChem)
This is a sample that favours compounds with a hit; in the whole collection about 21% have one here.
Pf growth 48h = Primary qHTS for delayed death inhibitors of the malarial parasite plastid, 48 hour incubation | Potency, µM (top dose mostly 28.7 µM), hits mostly inhibitors | hit rate 5.9% among 310,000 | P. falciparum luciferase growth in erythrocytes, 48 h
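In quantitative HTS format, infected erythrocytes bearing luciferase-reporter parasites were treated for a single generation at 37 C. Luminescence after adding detection reagent served as the growth measure.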
Pf growth 96h = Primary qHTS for delayed death inhibitors of the malarial parasite plastid, 96 hour incubation | P. falciparum luciferase reporter growth, 96 h | Potency, µM (series often up to 28.7 µM), usual class: inhibitors | hit rate 6.9% among 320,000
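Readout is luminescence from an integrated firefly luciferase in P. falciparum. Red cells, 2% hematocrit and 0.05% parasitemia final, were cultured with compound through two parasite generations (96 hours) at 37 C, 5% CO2.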
HCV inh = qHTS Assay for Inhibitors of Hepatitis C Virus (HCV); Huh7.5.1 HCVcc-Cre infection, luciferase reporter, 44 h; Potency, µM (doses to about 41.8 µM), actives largely listed as inhibitors; hit rate 3.4% among 340,000; AID 651820, 2012
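Infectious HCV cell culture screen: compound-treated cells (1,000/well, pre-plated 4 h) are infected with HCVcc-Cre at roughly 0.5 moi and grown 44 h. Infection is quantified by luciferase signal after 15 min substrate incubation at room temperature.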
AMA1-RON2 inh = qHTS for Inhibitors of AMA1-RON; Towards Development of Antimalarial Drug Lead: Primary Screen. Potency, µM (titrated, usually from 58.2 µM), usual class: inhibitors. Plasmodium falciparum AMA1 (3D7) - RON2 peptide interaction. hit rate 0.2% among 360,000. AlphaScreen AMA1-biotinylated RON2 peptide binding; also: nearly all actives have a fitted effect of over 45% in size
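AMA1 (3D7) with his tag at 25 nM final met compounds first, then biotinylated RON2 peptide at 25 nM; detection used donor plus acceptor beads, 10 µg/mL apiece, read by AlphaScreen after 30 min at room temperature.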
Shiga toxin inh = A qHTS for Small Molecule Inhibitors of Shiga Toxin; Vero cells, Shiga toxin protein synthesis inhibition reporter; inhibition, % at 38.7 µM; hit rate 9.2% among 290,000; AID 2315, 2010; in the data active = inhibition mostly above about 28%, no sharp cut-off; inactive = mostly below about 43%
Cycloheximide cs = Cycloheximide Counterscreen for Small Molecule Inhibitors of Shiga Toxin; cell reporter, cycloheximide protein synthesis inhibition counterscreen; max response, %; hit rate 12% among 300,000; AID 2314, 2010; in the data active = max response mostly above about 13%, no sharp cut-off; inactive = mostly below about 14%; also: read at 38.3 µM for the half of the compounds with a filed dose
Hits are given with their value; – = inactive; ? = inconclusive; · = not tested or not shown; [ ] = remark or other dose. Unless noted, calls follow the shape of the dose curve; as a rule, active = well fitted curve in the direction sought with a large enough effect; inconclusive = small, poorly fitted or top-dose-only effect, or another doubt; inactive = no such curve, though single readings can be large; an effect the other way counts as inactive or inconclusive.

SMILES	Pf growth 48h	Pf growth 96h	HCV inh	AMA1-RON2 inh	Shiga toxin inh	Cycloheximide cs
COc1ccc(CNCC(O)(c2ccccc2)c2ccccc2)cc1OC	?	?	?	–	–	–
CN1CCN(S(=O)(=O)c2ccc(NC(=S)NC(=O)C(C)(C)C)cc2)CC1	–	–	–	–	–	–
Cc1cc(C(=O)Nc2ccc3c(c2)OCCO3)c2ccccc2n1	–	–	–	–	80	22
Cc1ccc(NC(=O)CSc2nnc(NC3CC3)s2)cc1S(=O)(=O)N1CCOCC1	·	·	·	–	·	·
C=CCN1C(=O)/C(=C2/Sc3ccc(OC)cc3N2C)SC1=Nc1cccc(O)c1	–	–	–	–	–	–
Cc1cccc(/C(N)=N/OC(=O)Cc2ccccc2)c1	–	?	–	–	81.2	41.4
O=C(Nc1ccc(-c2cn3ccsc3n2)cc1)C1COc2ccccc2O1 (configuration not stated)	–	?	14µM	–	–	–
Cc1ccc(Cn2ccc(-c3cnc(-c4ccccc4)s3)n2)cc1	·	–	?	–	68.7	29.6
COCOCCn1cc(CN2CCS(=O)(=O)N(Cc3ccc(-c4ccccc4)cc3)C(C(C)C)C2=O)nn1 (configuration not stated)	·	·	·	–	·	·
Cc1cccc(OCC(=O)NC(Cc2c[nH]c3ccccc23)C(=O)O)c1C (configuration not stated)	?	–	–	–	–	–
O=CNc1ccc(OC(=O)c2cncc(Br)c2)cc1	–	–	–	–	–	–
O=C(NCc1ccco1)c1cc(=O)c2ccccc2o1	?	?	–	–	–	–
CC1CC(C)CN(CCC(=O)Nc2ccc(Br)cc2)C1 (configuration not stated)	–	7.4µM	?	–	·	–
COc1ccccc1N1CCN(Cc2cc(Br)c(O)c3ncccc23)CC1	·	?	3.98µM	–	–	–
CC1Sc2ccc(S(=O)(=O)N3CCC(C(N)=O)CC3)cc2NC1=O (configuration not stated)	–	?	–	–	–	–
CCOC(=O)c1sc(=S)n(-c2ccc(Cl)cc2)c1SC	?	0.93µM	–	–	–	–
CC(CC(=O)Nc1ccc2c(c1)OCCO2)c1ccccc1 (configuration not stated)	–	–	–	–	55	42
CCOc1ccc(N(CC(=O)NC2CC3CCC2C3)S(=O)(=O)c2ccc(C)cc2)cc1 (configuration not stated)	?	?	6.3µM	–	–	–
COc1cc(C(=O)NCC(=O)N2CCN(S(=O)(=O)c3ccccc3C(F)(F)F)CC2)cc(OC)c1OC	·	·	–	–	·	·
COc1ccc(-c2ccc(SCC(=O)NCc3ccco3)nn2)cc1OC	–	5.2µM	–	–	–	–
CCC(C)(C)NC(=O)CN(Cc1cccs1)C(=O)C(=O)Nc1ccc2c(c1)OCCO2	?	?	–	–	–	–
O=C(NCCO)c1nc(C(=O)c2ccccc2)c2ccccc2n1	–	–	–	–	·	·
Cc1ccc([C@@H]2CC(=O)[C@@H]3CN(S(=O)(=O)c4ccc(C)cc4)[C@H](c4ccccc4F)C[C@@H]3N2S(=O)(=O)c2ccc(C)cc2)cc1	·	·	·	–	·	·
CCN(CC(=O)NCc1cccs1)C(=O)c1cccc(S(=O)(=O)N2CC(C)OC(C)C2)c1 (configuration not stated)	·	·	–	–	·	·
CNCCOc1ccccc1OC(C)C	–	10.4µM	–	–	–	–
SMILES	Pf growth 48h	Pf growth 96h	HCV inh	AMA1-RON2 inh	Shiga toxin inh	Cycloheximide cs
O=C(O)C1=C[C@H](c2ccc(F)cc2)C[C@H](OCCCCO)O1	–	–	–	–	–	–
O=C(CC1CCCC1)N1CCN(S(=O)(=O)c2c(F)cccc2F)CC1	·	·	·	–	·	·
CCNc1ccc2c(Cl)cc(=O)oc2c1	–	?	?	–	–	19.5
N#CC1=C(N)C(C#N)(C#N)C(c2cccnc2)C2CC(c3ccccc3)CC=C12 (configuration not stated)	?	12µM	–	–	–	–
CCOc1ccc(CCN2C(=O)C(=O)N([C@@H](Cc3ccccc3)CN3CCC[C@H]3CN3C(=O)C(=O)NC[C@@H]3Cc3ccccc3)C[C@@H]2CC(C)C)cc1	·	·	·	–	·	·
Cc1cc(N=Nc2ccc(C)c(N=Nc3cc(C)c(N)cc3N)c2)c(N)cc1N	–	–	–	22.4µM	76.2	61.6
CCOC(=O)C(C)On1c(-n2nc(C)cc2C)nc2ccccc2c1=O (configuration not stated)	–	?	–	–	–	–
COc1ccc(C(=O)N2CCCC(Nc3ccc(C)c(C)c3)C2)cc1F (configuration not stated)	–	?	–	–	–	30
CCN=C1SC(C(=O)NCCc2ccccc2)CC(=O)N1CC (configuration not stated)	–	–	–	–	–	–
COc1ccccc1NC(=O)c1coc(=O)c(Br)c1	–	–	–	–	104	77
COc1cccc(NC(=O)CN(C)C(C)C(=O)N2CCCCC2)c1 (configuration not stated)	·	·	–	–	·	·
O=C(Cc1cccs1)NCc1ccc(Cl)cc1	–	–	–	–	–	15
Cc1cc(C(=O)N2CCc3ccccc32)c2cc(F)ccc2n1	–	–	–	–	72	35
CC(O)(c1cccnc1)c1nc(-c2ccc(F)c(Cl)c2)cs1 (configuration not stated)	·	·	·	–	·	·
O=C(c1ccc(Cn2c(=O)[nH]c3ccccc3c2=O)cc1)N1CCN(c2ccccn2)CC1	?	–	–	–	–	–
O=C(NCCSCc1c(F)cccc1Cl)c1ccc(CN2CCOCC2)cc1	–	–	?	–	–	–
CCN(CCn1cccn1)C(=O)CCc1nnc(C2(c3ccc(Cl)cc3)CCC2)o1	–	–	–	–	92	41
COc1cc(C(=O)OCCCN2CCCN(CCCOC(=O)c3cc(OC)c(OC)c(OC)c3)CC2)cc(OC)c1OC	9.5µM	–	8.9µM	–	·	·
COc1cccc(/C=C2/Sc3ccc(C(=O)NCCCN4CCCC4)cc3NC2=O)c1	?	–	?	–	–	–
